{
  "source": "PubChem BioAssay (NCI)",
  "note": "Compounds without any hit were thinned out: in the full panel of roughly 83,000, 20% have a hit.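 Testing used 96-well plates and a 48-hour single-concentration exposure. Example: -40 means 40% of the starting cells died.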 Values without a mark were called inactive. The source made the active and inactive calls. The calls were made as follows: active = growth percent below 10; inactive = the rest.",
  "data": [
    {"system": "NCI-H522 lung", "assay": "NCI-60 one-dose screen, 48 h (100 = growth as untreated, 0 = no growth, -100 = all killed)", "details": "10 µM", "values": [
      {"smiles": "COc1ccc(N2N=C(c3ccc4c(c3)OCCO4)CC2c2cccc(NC(=O)CCCNS(=O)(=O)c3ccc(F)cc3)c2)cc1", "note": "(configuration not stated)", "growth": "58.9%"},
      {"smiles": "COc1cc(/C=N/NC(=O)c2ccc3nc(-c4ccc(Cl)cc4)[nH]c3c2)cc(OC)c1OC", "growth": "-44.2% (active)"},
      {"smiles": "O=C(N=Nc1c(O)[nH]c2ccc(Br)cc12)c1ccc2nc(-c3ccccc3)[nH]c2c1", "growth": "-79% (active)"},
      {"smiles": "COc1ccccc1[C@H]1C(C(=O)c2ccc(Cl)cc2)C2(N[C@@H]1c1ccccc1)C(=O)Nc1ccc(Cl)cc12", "note": "(some centres not stated)", "growth": "-5.89% (active)"},
      {"smiles": "O=c1cc(-c2ccccc2)oc2cc(OCCCNCc3ccccc3)cc(O)c12", "growth": "-62.6% (active)"},
      {"smiles": "O=C1Nc2cc(-c3ccc(NC(=O)c4cccs4)cc3)ccc2/C1=C/c1ccc[nH]1", "growth": "79.4%"},
      {"smiles": "O=C(c1ccc(O)cc1)C1[C@H](c2ccc(Br)cc2)[C@@H](c2ccccc2)NC12C(=O)Nc1ccccc12", "note": "(some centres not stated)", "growth": "32.4%"},
      {"smiles": "C=C1CCC2C3(C)COC(c4ccccc4F)OC3CCC2(C)C1C/C=C1/C(=O)OCC1O", "note": "(configuration not stated)", "growth": "-72.5% (active)"},
      {"smiles": "C=C1CCC2C3(C)COC(c4c(F)cccc4F)OC3CCC2(C)C1C/C=C1/C(=O)OCC1O", "note": "(configuration not stated)", "growth": "-67.7% (active)"},
      {"smiles": "COc1cccc(/C=C2\\N=C(C)N(CCc3ccc(S(N)(=O)=O)cc3)C2=O)c1", "growth": "94.5%"},
      {"smiles": "C=C1CCC2C3(C)COC(c4cccc(F)c4)OC3CCC2(C)C1CC(O)C1=CCOC1=O", "note": "(configuration not stated)", "growth": "23.9%"},
      {"smiles": "Cn1cc(-c2cc(N)n3nc(-c4c[nH]c5ccc(Br)cc45)cc3n2)c2cccnc21", "growth": "-82.8% (active)"},
      {"smiles": "C=C1CCC2C3(C)COC(c4c(F)cccc4F)OC3CCC2(C)C1CC(O)C1=CCOC1=O", "note": "(configuration not stated)", "growth": "-33.8% (active)"},
      {"smiles": "Brc1ccc(/C=C/c2n(Cc3ccc4ccccc4c3)c3ccccc3[n+]2Cc2ccc3ccccc3c2)cc1", "growth": "-84.2% (active)"},
      {"smiles": "O=C(Nc1ccc(I)cc1)Nc1nc2ccc([N+](=O)[O-])cc2s1", "growth": "-89.4% (active)"},
      {"smiles": "O=C(N/N=C/c1ccc(B(O)O)o1)c1[nH]c2ccc(Br)cc2c1-c1ccccc1", "growth": "-51% (active)"},
      {"smiles": "CONC[C@]1(C)C=C2C(=O)[C@](C)(O)C3(CC3)C(C)=C2[C@H]1O", "growth": "-71.1% (active)"},
      {"smiles": "O=C(Nc1cccc(-c2cn(-c3ccc4oc(=O)ccc4c3)nn2)c1)Nc1cc(C(F)(F)F)cc(C(F)(F)F)c1", "growth": "21.8%"},
      {"smiles": "CCCCCCCCCCCCCCCCCCCC(=O)NCCc1c[nH]c2ccc(OC(=O)CCCC(=O)OCCOOCCOOCCOOCCOOCCOOCCOOCCOOCCOOCCOOCCOOCCOOCCOC)cc12", "growth": "-82.9% (active)"},
      {"smiles": "COc1ccc(/C(C)=N/N=C2C(=O)N(C)c3ccc(Br)cc32)cc1S(N)(=O)=O", "growth": "45.5%"},
      {"smiles": "N#Cc1c(NC(=O)c2ccc(C(F)(F)F)cc2C(F)(F)F)sc2c1CCC(=O)C2", "growth": "-72.5% (active)"},
      {"smiles": "CNCc1cccc2c1OCCCCCC[C@@](C)(O)CC1(CC1)S(=O)(=O)c1ccc(cc1)-c1cnc(N)c(n1)C(=O)N2", "growth": "-87.2% (active)"},
      {"smiles": "COc1cc(OC(F)(F)F)ccc1C(=O)Nc1sc2c(c1C#N)CCC(=O)C2", "growth": "-36.3% (active)"},
      {"smiles": "Nc1n[nH]c2cccc(C#Cc3cccc(NC(=O)Nc4cc(C(F)(F)F)cc(C(F)(F)F)c4)c3)c12", "growth": "-58.4% (active)"},
      {"smiles": "N#Cc1c(-c2ccc(F)cc2)nc(SCc2ccc([N+](=O)[O-])cc2)nc1N1CCOCC1", "growth": "41.3%"},
      {"smiles": "CC1=N/C(=C\\c2ccc(N(C)C)cc2)C(=O)N1CCc1ccc(S(N)(=O)=O)cc1", "growth": "87.2%"},
      {"smiles": "CN(CCF)c1ccc(/C=C/C(=O)c2ccc(N)cc2O)cc1", "growth": "67.5%"},
      {"smiles": "O=C(c1ccc(Cl)cc1)C1[C@H](c2ccccc2Br)[C@@H](c2ccccc2)NC12C(=O)Nc1ccccc12", "note": "(some centres not stated)", "growth": "-3.71% (active)"},
      {"smiles": "O=C(Nc1cc(Cl)cc(Cl)c1)Nc1cc(Cl)cc(Cl)c1", "growth": "-36.1% (active)"},
      {"smiles": "O=C(c1ccc(O)cc1)C1[C@H](c2ccc(Br)cc2)[C@@H](c2ccccc2)NC12C(=O)Nc1ccc(Br)cc12", "note": "(some centres not stated)", "growth": "-41.6% (active)"},
      {"smiles": "COc1ccccc1[C@H]1C(C(=O)c2ccc(O)cc2)C2(N[C@@H]1c1ccccc1)C(=O)Nc1ccc(Br)cc12", "note": "(some centres not stated)", "growth": "-7.87% (active)"},
      {"smiles": "CN1CCN(c2ccc(C(=O)/C=C/c3ccc(C#N)cc3)cc2)CC1", "growth": "81.5%"},
      {"smiles": "CC(C)(C)Nc1nc2cc(Cl)c(Cl)cc2nc1S(C)(=O)=O", "growth": "-80.6% (active)"},
      {"smiles": "COc1cc(/C=C/C(=O)c2cc(OC)c(OC)c(OC)c2)ccc1Oc1nc(Nc2ccc(F)cc2)nc(N(C)C)n1", "growth": "-82.7% (active)"},
      {"smiles": "C=C1CCC2C3(C)COC(c4cc(F)cc(F)c4)OC3CCC2(C)C1C/C=C1/C(=O)OCC1O", "note": "(configuration not stated)", "growth": "-79.8% (active)"},
      {"smiles": "Cc1cc(C(F)(F)F)ccc1C(=O)Nc1sc2c(c1C#N)CCC(=O)C2", "growth": "-62.9% (active)"},
      {"smiles": "N#Cc1c(Cl)nc(SCc2ccc(F)cc2)nc1-c1ccc(F)cc1", "growth": "74.6%"}
    ]}
  ]
}
